Test results from PubChem BioAssay (EPA / NIEHS).
Activity calls are given as the source filed them. How the source made its calls, unless noted: active means hit-call score of the fitted dose curve at least 0.9, where 1 is the maximum; inactive means score below 0.9.

How the values were obtained:
[1] = read-out: Transforming Growth Factor (TGFA), TGFA (gene 7039); assay: LTEA_HepaRG_TGFA: Life Technologies and Expression Analysis (LTEA) Assay for Transforming Growth Factor (TGFA) using HepaRG (AID 2283532); details: mRNA level, 48 h; actives raise or lower the signal
In short: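 Differentiated HepaRG cells exposed 48 hours in serum-free induction medium, 0.5% DMSO vehicle, 8-point half-log series from 100 uM, in duplicate. TGFA mRNA by TaqMan qRT-PCR, normalised to ACTB, GAPDH, POLR2A; bidirectional fit versus DMSO.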

[2] = read-out: Transforming Growth Factor (TGFB1), TGFB1 (gene 7040); assay: LTEA_HepaRG_TGFB1: Life Technologies and Expression Analysis (LTEA) Assay for Transforming Growth Factor (TGFB1) Transporter using HepaRG (AID 2283533); details: mRNA level, 48 h; actives raise or lower the signal
In short: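 Expression change of TGFB1 in human HepaRG cells is measured after a 48 h chemical exposure, up to 100 uM in 0.5% DMSO vehicle. Curves are fitted in both directions relative to the DMSO baseline.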

TIMP1, TIMP1 (gene 7076) = assay: LTEA_HepaRG_TIMP1: Life Technologies and Expression Analysis (LTEA) Assay for TIMP1 using HepaRG (AID 2283534); details: mRNA level, 48 h; actives raise or lower the signal;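 further: TaqMan qRT-PCR signal normalized to ACTB GAPDH and POLR2A housekeeping genes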
In short: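 We dosed human liver HepaRG cultures for 48 hours with up to 100 uM test chemical and measured TIMP1 expression by qRT-PCR. Activity in either direction is fitted relative to the 0.5% DMSO vehicle.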

[3] = read-out: Tumor necrosis factor receptor 1 (TNFRSF1A), TNFRSF1A (gene 7132); assay: LTEA_HepaRG_TNFRSF1A: Life Technologies and Expression Analysis (LTEA) Assay for Tumor necrosis factor receptor 1 (TNFRSF1A) using HepaRG (AID 2283535); details: mRNA level, 48 h; actives raise or lower the signal
In short: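 Expression of TNFRSF1A in human HepaRG liver cells was measured by qRT-PCR 48 h after chemical dosing (maximum 100 uM). Bidirectional curve fitting used 0.5% DMSO as baseline.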

[4] = read-out: Thyroid Hormone Responsive (THRSP), THRSP (gene 7069); assay: LTEA_HepaRG_THRSP: Life Technologies and Expression Analysis (LTEA) Assay for Thyroid Hormone Responsive (THRSP) using HepaRG (AID 2283536); details: mRNA level, 48 h; actives raise or lower the signal
In short: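 Differentiated HepaRG cells treated 48 h in serum-free induction medium with 8 half-log concentrations up to 100 uM (0.5% DMSO), duplicates. THRSP mRNA by TaqMan qRT-PCR normalised to ACTB, GAPDH, POLR2A; bidirectional fit versus DMSO.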

[5] = read-out: Cellular tumor antigen p53 (Homo sapiens) (UniProt P04637); assay: LTEA_HepaRG_TP53: Life Technologies and Expression Analysis (LTEA) Assay for Tumor Protein P53 (TP53) using HepaRG (AID 2283537); details: mRNA level, 48 h; actives raise or lower the signal
In short: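 Gain or loss of TP53 mRNA signal is scored relative to 0.5% DMSO after 48 h chemical treatment of HepaRG liver cells, tested in duplicate at eight half-log concentrations up to 100 uM.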

[6] = read-out: UDP glucuronosyltransferase (UGT1A1), UGT1A1 (gene 54658); assay: LTEA_HepaRG_UGT1A1: Life Technologies and Expression Analysis (LTEA) Assay for UDP glucuronosyltransferase (UGT1A1) using HepaRG (AID 2283538); details: mRNA level, 48 h; actives raise or lower the signal
In short: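 HepaRG cells, 0.5% DMSO vehicle, 48 h exposure in serum-free induction medium to 8-point half-log series topping at 100 uM, in duplicate. UGT1A1 mRNA by Fluidigm qRT-PCR, normalized to ACTB/GAPDH/POLR2A; bidirectional fit versus DMSO.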

[7] = read-out: UDP glucuronosyltransferase (UGT1A6), UGT1A6 (gene 54578); assay: LTEA_HepaRG_UGT1A6: Life Technologies and Expression Analysis (LTEA) Assay for UDP glucuronosyltransferase (UGT1A6) using HepaRG (AID 2283539); details: mRNA level, 48 h; actives raise or lower the signal
In short: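 Endpoint is UGT1A6 transcript induction or loss in a human liver cell line, quantified by TaqMan qRT-PCR 48 h after dosing. Concentrations ran from 100 uM downward in half-log steps in 0.5% DMSO; activity was fitted in both directions versus vehicle.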

[8] = read-out: X-box binding protein 1 (XBP1), XBP1 (gene 7494); assay: LTEA_HepaRG_XBP1: Life Technologies and Expression Analysis (LTEA) Assay for X-box binding protein 1 (XBP1) using HepaRG (AID 2283540); details: mRNA level, 48 h; actives raise or lower the signal
In short: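 Human HepaRG monolayers receive test chemical for 48 h across an eight-point half-log series starting at 100 uM. XBP1 mRNA gain or loss is scored against DMSO by qRT-PCR.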

[9] = LTEA_HepaRG_LDH_cytotoxicity: Cytotoxicity Assessment in the Life Technologies and Expression Analysis (LTEA) Assay (AID 2283563; active means hit-call score of the fitted dose curve at least 0.9, where 1 is the maximum)
In short: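 Human HepaRG hepatic cells are treated with test chemicals for 48 h at up to 100 uM in 0.5% DMSO. Cytotoxicity is scored from medium LDH against the vehicle control.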

Measured: AC50

Chain of Cellular tumor antigen p53 (Homo sapiens) (P04637 whole entry, looked up): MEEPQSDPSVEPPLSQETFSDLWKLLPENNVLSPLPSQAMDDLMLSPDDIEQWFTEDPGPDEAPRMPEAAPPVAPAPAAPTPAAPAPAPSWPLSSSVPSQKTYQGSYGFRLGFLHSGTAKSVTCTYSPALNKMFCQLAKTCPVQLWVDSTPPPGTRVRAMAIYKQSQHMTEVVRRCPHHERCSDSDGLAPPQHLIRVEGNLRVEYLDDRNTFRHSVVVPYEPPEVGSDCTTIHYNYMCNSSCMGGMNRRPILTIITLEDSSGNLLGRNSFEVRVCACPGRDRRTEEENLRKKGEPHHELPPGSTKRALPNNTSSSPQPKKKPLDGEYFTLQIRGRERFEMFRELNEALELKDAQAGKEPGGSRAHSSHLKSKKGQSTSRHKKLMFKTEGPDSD

O=C(O)c1ccc([N+](=O)[O-])cc1
active: [3] 646 nM
inactive: [1] | [2] | TIMP1, TIMP1 (gene 7076) | [4] | [5] | [6] | [7] | [8] | [9]
